Assay results as given in PMC7862700, “An all-to-all approach to the identification of sequence-specific readers for epigenetic DNA modifications on cytosine”.

Columns and labels:
Assay in all cases: DAPPL (digital affinity profiling via proximity ligation, sequencing); 10 mM Tris-HCl pH 7.5, 50 mM NaCl, 1 mM DTT, 4% glycerol, room temperature, 30 min; GST-TFs on glutathione beads, 16-mer random dsDNA library, 0.1% formaldehyde crosslink after washing; high values mean tight binding
[1] = target: T1, FEV (Homo sapiens, UniProt Q99581 1-238); details: protein: recombinant; tags: N-terminal GST; dsDNA, one strand shown
T1 sequence: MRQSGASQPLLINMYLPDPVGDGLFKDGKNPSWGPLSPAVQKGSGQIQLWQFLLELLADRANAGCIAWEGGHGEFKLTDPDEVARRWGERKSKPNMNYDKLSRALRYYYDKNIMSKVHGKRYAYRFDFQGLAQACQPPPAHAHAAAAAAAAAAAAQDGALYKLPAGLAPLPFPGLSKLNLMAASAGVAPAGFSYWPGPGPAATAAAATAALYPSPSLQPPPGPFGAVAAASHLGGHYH
How it was run: (§1)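 Sequencing on an Illumina NextSeq500 followed washing, crosslinking with 0.1% formaldehyde, proximity ligation (BsaI/T4 ligase, 1 h, 37 °C) and PCR amplification of pools that had been incubated for 30 min at room temperature with 200 nmole of a random double-stranded 16-mer DNA library in Tris/NaCl/DTT/glycerol buffer. Each pool held DNA-barcoded human transcription factors, expressed in yeast as GST fusions and captured on glutathione beads, plus a tag-only sample. Binding signal is a hexamer's read frequency for a factor divided by its frequency in the tag-only sample.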

[2] = target: ETV5 (Homo sapiens, UniProt P41161 1-510); details: protein: recombinant; tags: N-terminal GST; dsDNA, one strand shown
Sequence of ETV5 (P41161 whole entry): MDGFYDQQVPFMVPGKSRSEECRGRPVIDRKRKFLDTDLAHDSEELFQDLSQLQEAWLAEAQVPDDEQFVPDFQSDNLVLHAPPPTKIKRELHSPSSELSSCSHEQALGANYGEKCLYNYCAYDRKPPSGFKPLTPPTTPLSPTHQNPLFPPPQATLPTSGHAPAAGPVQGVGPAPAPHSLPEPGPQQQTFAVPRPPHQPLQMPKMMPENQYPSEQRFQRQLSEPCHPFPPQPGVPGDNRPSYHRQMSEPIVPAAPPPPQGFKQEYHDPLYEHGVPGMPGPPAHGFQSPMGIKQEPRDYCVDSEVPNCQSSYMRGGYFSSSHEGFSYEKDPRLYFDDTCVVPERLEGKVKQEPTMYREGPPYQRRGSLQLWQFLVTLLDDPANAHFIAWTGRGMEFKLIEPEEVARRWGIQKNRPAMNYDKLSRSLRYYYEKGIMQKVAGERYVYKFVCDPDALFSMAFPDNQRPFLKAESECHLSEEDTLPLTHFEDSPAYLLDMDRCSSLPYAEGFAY
How it was run: as §1

[3] = target: HSF1 (Homo sapiens, UniProt Q00613 1-529); details: protein: recombinant; tags: N-terminal GST; chain copies: 3; dsDNA, one strand shown
Sequence of HSF1 (Q00613 whole entry): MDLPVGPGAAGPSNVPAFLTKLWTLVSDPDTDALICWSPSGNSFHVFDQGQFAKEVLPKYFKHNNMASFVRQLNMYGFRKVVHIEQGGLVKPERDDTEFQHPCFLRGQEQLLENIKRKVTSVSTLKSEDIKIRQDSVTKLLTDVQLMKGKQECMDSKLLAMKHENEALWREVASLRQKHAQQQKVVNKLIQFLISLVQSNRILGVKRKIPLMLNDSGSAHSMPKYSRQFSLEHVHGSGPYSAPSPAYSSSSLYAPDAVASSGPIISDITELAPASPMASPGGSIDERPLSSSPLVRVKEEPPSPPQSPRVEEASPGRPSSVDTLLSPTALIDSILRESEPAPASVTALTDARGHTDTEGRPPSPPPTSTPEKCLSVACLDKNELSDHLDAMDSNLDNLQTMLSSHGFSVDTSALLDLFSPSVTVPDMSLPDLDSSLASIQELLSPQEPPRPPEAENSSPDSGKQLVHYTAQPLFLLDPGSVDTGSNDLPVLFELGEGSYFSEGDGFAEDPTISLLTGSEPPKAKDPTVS
How it was run: as §1

[4] = target: T2, SPIC (Homo sapiens, UniProt Q8N5J4 1-248); details: protein: recombinant; tags: N-terminal GST; dsDNA, one strand shown
T2 sequence: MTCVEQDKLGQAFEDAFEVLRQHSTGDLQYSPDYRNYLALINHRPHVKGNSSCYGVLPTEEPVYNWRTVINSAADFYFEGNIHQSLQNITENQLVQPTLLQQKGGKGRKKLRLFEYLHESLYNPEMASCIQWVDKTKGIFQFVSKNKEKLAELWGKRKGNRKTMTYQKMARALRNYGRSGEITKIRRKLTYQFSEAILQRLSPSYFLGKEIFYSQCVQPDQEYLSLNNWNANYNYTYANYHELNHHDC
How it was run: as §1

[5] = target: ELF4 (Homo sapiens, UniProt Q99607 1-663); details: protein: recombinant; tags: N-terminal GST; dsDNA, one strand shown
Sequence of ELF4 (Q99607 whole entry): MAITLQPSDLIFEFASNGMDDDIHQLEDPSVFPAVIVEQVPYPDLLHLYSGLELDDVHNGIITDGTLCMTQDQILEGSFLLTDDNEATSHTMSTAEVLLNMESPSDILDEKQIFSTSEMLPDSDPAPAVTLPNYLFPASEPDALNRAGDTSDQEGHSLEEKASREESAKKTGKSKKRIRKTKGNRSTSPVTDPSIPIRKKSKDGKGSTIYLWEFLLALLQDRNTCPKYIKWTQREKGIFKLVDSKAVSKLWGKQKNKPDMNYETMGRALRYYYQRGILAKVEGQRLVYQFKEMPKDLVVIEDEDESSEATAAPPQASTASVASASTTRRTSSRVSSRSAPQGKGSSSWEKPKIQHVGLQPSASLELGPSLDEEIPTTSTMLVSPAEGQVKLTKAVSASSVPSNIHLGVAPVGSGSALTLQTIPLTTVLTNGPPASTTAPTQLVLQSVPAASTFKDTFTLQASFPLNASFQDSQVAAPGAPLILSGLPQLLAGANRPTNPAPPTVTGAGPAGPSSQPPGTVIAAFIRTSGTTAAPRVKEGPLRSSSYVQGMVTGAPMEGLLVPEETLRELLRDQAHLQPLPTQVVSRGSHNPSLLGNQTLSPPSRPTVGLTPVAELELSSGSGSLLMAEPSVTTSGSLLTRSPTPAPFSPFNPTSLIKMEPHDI
How it was run: as §1

[6] = target: T3, ELK4 (Homo sapiens, UniProt P28324-2 1-405); details: protein: recombinant; tags: N-terminal GST; dsDNA, one strand shown
T3 sequence: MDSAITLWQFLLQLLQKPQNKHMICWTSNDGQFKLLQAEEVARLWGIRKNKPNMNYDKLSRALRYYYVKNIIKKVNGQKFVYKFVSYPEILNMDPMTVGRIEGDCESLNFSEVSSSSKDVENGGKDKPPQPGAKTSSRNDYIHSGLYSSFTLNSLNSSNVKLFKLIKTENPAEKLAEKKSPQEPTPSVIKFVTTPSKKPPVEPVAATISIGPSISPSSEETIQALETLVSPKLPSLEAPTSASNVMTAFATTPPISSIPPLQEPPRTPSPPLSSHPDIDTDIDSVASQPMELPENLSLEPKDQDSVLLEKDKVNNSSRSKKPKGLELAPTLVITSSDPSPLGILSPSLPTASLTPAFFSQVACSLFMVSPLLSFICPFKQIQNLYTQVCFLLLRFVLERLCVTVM
How it was run: as §1

[7] = target: T4, ETV2 (Homo sapiens, UniProt O00321 1-342); details: protein: recombinant; tags: N-terminal GST; dsDNA, one strand shown
T4 sequence: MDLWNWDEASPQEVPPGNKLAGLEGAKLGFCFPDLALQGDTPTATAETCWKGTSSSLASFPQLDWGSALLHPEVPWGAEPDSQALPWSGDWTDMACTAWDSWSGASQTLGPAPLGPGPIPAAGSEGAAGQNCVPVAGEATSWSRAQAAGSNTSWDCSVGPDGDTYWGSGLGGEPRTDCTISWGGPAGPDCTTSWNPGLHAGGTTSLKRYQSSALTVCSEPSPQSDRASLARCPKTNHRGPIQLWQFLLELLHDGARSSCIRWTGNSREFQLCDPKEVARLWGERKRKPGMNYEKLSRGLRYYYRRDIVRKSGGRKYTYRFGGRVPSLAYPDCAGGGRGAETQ
How it was run: as §1

[8] = target: T5, ELF3 (Homo sapiens, UniProt P78545 1-371); details: protein: recombinant; tags: N-terminal GST; dsDNA, one strand shown
T5 sequence: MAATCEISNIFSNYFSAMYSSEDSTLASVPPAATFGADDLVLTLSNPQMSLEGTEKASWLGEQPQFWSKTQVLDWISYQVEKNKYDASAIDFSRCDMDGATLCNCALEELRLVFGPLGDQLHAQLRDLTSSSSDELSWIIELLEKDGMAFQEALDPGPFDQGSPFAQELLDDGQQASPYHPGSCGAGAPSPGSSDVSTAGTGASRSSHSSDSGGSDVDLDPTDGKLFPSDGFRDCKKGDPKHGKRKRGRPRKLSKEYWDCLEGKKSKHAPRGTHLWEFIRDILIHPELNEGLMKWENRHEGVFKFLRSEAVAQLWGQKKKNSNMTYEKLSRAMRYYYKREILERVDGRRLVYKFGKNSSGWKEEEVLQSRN
How it was run: as §1

[9] = target: CRX (Homo sapiens, UniProt O43186 1-299); details: protein: recombinant; tags: N-terminal GST; dsDNA, one strand shown
Sequence of CRX (O43186 whole entry): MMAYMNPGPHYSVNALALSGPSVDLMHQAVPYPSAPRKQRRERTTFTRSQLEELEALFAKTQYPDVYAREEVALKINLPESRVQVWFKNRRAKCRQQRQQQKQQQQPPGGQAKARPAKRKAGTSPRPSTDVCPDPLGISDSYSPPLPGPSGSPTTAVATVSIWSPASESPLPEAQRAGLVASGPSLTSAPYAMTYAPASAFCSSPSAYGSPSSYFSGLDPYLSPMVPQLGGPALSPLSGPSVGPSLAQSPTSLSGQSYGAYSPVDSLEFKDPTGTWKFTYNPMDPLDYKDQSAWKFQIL
How it was run: as §1

[10] = target: ETV1 (Homo sapiens, UniProt P50549 1-477); details: protein: recombinant; tags: N-terminal GST; dsDNA, one strand shown
Sequence of ETV1 (P50549 whole entry): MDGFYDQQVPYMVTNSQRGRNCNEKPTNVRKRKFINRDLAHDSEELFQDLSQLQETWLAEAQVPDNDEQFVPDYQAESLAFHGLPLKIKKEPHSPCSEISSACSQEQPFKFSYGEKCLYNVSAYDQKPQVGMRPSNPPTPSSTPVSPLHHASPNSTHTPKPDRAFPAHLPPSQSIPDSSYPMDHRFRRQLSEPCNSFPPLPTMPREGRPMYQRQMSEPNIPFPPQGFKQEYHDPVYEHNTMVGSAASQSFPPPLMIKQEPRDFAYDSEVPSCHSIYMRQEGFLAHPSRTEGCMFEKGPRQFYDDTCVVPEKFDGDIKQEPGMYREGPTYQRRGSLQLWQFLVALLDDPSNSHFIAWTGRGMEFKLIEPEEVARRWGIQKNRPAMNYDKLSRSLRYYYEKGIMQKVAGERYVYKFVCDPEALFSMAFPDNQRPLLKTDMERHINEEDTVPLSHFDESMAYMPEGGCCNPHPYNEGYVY
How it was run: as §1

[11] = target: T6, ERF (Homo sapiens, UniProt P50548 1-548); details: protein: recombinant; tags: N-terminal GST; dsDNA, one strand shown
T6 sequence: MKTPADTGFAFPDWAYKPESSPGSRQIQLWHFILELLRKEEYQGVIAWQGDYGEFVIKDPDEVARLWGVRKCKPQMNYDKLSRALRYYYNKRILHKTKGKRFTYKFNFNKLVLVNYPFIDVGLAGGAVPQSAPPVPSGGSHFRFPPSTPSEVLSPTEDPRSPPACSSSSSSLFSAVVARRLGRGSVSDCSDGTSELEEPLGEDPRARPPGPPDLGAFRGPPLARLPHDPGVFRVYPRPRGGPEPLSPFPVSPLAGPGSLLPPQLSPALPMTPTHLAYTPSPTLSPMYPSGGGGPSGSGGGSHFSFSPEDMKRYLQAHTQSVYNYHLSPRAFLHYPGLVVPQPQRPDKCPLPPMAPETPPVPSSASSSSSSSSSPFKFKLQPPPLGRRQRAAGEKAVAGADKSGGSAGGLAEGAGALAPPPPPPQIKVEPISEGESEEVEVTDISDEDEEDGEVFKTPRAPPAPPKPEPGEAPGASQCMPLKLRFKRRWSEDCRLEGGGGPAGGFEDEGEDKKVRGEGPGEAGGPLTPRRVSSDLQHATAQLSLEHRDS
How it was run: as §1

[12] = target: T7, ETV3L (Homo sapiens, UniProt Q6ZN32 1-361); details: protein: recombinant; tags: N-terminal GST; dsDNA, one strand shown
T7 sequence: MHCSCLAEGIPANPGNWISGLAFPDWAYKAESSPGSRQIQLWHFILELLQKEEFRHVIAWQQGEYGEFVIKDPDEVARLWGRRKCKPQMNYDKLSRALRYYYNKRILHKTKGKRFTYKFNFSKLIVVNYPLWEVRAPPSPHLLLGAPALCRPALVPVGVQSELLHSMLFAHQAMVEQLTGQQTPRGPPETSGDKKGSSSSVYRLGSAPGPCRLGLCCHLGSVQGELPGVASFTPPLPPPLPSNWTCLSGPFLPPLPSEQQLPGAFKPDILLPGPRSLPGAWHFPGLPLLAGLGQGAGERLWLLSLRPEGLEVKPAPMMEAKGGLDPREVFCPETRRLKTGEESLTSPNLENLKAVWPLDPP
How it was run: as §1

[13] = target: T8, ETS2 (Homo sapiens, UniProt P15036 1-469); details: protein: recombinant; tags: N-terminal GST; dsDNA, one strand shown
T8 sequence: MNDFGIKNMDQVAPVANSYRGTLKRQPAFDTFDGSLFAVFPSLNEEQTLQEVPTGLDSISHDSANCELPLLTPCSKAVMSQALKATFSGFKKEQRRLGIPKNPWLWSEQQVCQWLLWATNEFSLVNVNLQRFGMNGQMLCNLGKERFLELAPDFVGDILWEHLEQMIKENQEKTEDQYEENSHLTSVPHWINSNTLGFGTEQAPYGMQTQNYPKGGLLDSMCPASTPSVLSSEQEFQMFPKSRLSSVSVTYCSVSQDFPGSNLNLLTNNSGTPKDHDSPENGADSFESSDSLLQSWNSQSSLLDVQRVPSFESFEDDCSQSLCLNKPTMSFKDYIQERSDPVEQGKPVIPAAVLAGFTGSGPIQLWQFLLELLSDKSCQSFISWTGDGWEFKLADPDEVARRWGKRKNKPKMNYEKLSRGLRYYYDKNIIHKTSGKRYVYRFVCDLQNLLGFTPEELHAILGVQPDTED
How it was run: as §1

[14] = target: T9, SPDEF (Homo sapiens, UniProt O95238 1-335); details: protein: recombinant; tags: N-terminal GST; dsDNA, one strand shown
T9 sequence: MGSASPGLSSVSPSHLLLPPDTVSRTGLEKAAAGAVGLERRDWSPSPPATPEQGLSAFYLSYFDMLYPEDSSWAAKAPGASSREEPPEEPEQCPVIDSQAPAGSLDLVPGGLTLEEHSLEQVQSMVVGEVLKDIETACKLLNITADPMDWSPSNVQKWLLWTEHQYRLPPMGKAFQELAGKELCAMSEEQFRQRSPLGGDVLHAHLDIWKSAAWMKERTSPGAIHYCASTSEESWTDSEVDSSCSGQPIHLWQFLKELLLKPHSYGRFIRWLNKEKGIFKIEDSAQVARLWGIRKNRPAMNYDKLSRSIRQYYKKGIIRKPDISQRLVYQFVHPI
How it was run: as §1

[15] = target: T10, ETV7 (Homo sapiens, UniProt Q9Y603 1-341); details: protein: recombinant; tags: N-terminal GST; dsDNA, one strand shown
T10 sequence: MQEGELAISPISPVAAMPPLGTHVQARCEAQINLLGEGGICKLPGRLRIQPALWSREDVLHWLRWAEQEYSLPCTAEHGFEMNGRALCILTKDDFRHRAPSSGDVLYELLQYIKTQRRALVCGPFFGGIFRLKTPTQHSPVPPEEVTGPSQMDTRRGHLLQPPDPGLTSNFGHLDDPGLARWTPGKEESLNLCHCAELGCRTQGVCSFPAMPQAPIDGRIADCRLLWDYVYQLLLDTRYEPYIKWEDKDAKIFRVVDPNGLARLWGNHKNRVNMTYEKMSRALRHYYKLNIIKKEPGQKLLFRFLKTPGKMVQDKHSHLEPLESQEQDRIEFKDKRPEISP
How it was run: as §1

[16] = target: T11, ELF5 (Homo sapiens, UniProt Q9UKW6-2 1-255); details: protein: recombinant; tags: N-terminal GST; dsDNA, one strand shown
T11 sequence: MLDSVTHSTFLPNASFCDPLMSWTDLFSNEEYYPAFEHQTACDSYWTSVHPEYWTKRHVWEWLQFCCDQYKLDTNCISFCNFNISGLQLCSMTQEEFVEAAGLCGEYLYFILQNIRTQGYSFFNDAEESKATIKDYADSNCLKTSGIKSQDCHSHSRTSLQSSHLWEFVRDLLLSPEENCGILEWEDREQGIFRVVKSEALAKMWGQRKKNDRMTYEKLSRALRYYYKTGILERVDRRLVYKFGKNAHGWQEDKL
How it was run: as §1

[17] = target: T12, ETV3 (Homo sapiens, UniProt P41162-2 1-143); details: protein: recombinant; tags: N-terminal GST; dsDNA, one strand shown
T12 sequence: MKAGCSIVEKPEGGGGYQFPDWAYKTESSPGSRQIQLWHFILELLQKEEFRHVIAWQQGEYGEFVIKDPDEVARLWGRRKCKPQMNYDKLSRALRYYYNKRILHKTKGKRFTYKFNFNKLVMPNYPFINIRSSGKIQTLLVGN
How it was run: as §1

[18] = target: ETV6 (Homo sapiens, UniProt P41212 1-452); details: protein: recombinant; tags: N-terminal GST; dsDNA, one strand shown
Sequence of ETV6 (P41212 whole entry): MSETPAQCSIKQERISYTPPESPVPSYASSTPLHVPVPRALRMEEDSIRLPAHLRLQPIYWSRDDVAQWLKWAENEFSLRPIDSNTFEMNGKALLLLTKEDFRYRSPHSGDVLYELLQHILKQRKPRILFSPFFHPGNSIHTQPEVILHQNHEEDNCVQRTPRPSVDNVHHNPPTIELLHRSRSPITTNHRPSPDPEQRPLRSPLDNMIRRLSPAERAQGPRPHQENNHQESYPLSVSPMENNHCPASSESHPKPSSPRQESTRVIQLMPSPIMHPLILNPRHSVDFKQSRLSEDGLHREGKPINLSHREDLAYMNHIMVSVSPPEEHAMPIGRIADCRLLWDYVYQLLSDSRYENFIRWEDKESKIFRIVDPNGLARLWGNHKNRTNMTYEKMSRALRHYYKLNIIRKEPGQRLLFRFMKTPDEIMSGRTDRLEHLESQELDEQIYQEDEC
How it was run: as §1

## TCGCTT
[1]
  binding signal: 1.2 fold enrichment (6-mer frequency, TF over GST control)
[2]
  binding signal: 1.38 fold enrichment (6-mer frequency, TF over GST control)
[3]
  binding signal: 1.11 fold enrichment (6-mer frequency, TF over GST control)
[4]
  binding signal: 1.08 fold enrichment (6-mer frequency, TF over GST control)
[5]
  binding signal: 1.24 fold enrichment (6-mer frequency, TF over GST control)
[6]
  binding signal: 1.21 fold enrichment (6-mer frequency, TF over GST control)
[7]
  binding signal: 1.05 fold enrichment (6-mer frequency, TF over GST control)
[8]
  binding signal: 1.18 fold enrichment (6-mer frequency, TF over GST control)
[9]
  binding signal: 1.15 fold enrichment (6-mer frequency, TF over GST control)
[10]
  binding signal: 1.24 fold enrichment (6-mer frequency, TF over GST control)
[11]
  binding signal: 1.21 fold enrichment (6-mer frequency, TF over GST control)
[12]
  binding signal: 1.24 fold enrichment (6-mer frequency, TF over GST control)
[13]
  binding signal: 1.34 fold enrichment (6-mer frequency, TF over GST control)
[14]
  binding signal: 1.18 fold enrichment (6-mer frequency, TF over GST control)
[15]
  binding signal: 1.29 fold enrichment (6-mer frequency, TF over GST control)
[16]
  binding signal: 1.21 fold enrichment (6-mer frequency, TF over GST control)
[17]
  binding signal: 1.24 fold enrichment (6-mer frequency, TF over GST control)
[18]
  binding signal: 1.22 fold enrichment (6-mer frequency, TF over GST control)
